VP16 counter – inhibits Gal4-VP16 luciferase reporter, ROR gamma counter-screen. AID 2546. hit rate 3.5% among 310,000. Drosophila S2 Gal4-VP16 UAS-luciferase, luminescence, 20 h. Potency, µM (highest dose often 53.6 µM), for the others: top-dose activity, negative = inhibition, most hits filed as inhibitors;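 further: Gal4-VP16 expression switched on by copper sulfate through the metallothionein promoter; on the % scale 0 is the no-effect control and ±100 the full control effect; nearly all actives have a fitted effect of over 50% in size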
a7 integrin act – integrin-mediated muscular dystrophy alleviation activation. alpha7betagal myoblasts, beta-gal FDG fluorescence, 48 h. AID 624291. hit rate 0.064% among 350,000. Potency, µM (series often up to 38.3 µM), without a hit: at the highest dose activation, most hits filed as activators;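 further: 100% = response of the positive control SU9516; nearly all actives have a fitted effect of over 60% in size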
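alpha7betagal+/- myoblasts (passage 13, 250/well) treated 48 h at 37C with compounds at 1:260 dilution of DMSO stock. Lysed, then beta-galactosidase activity read as FDG fluorescence (ex 480/em 540) after 30 min, with pre-read for autofluorescence.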
Chronic BCR inh – blocks chronic active B-cell receptor signaling | ABC-DLBCL IkBa-CBG/CBR reporter, luminescence ratio, 4 h | hit rate 0.05% among 340,000 | AID 493014 | Potency, µM (titrated, usually from 46.1 µM), for the others: at the top dose activity change, negative = inhibition, usual class: inhibitors; active means well fitted inhibition curve with a large enough effect in the signal ratio, with a control signal flat, not every such curve was filed as active; inconclusive means small, poorly fitted or top-dose-only effect, or effect the other way, or a change in a side signal; the % refers to the signal ratio;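 further: plate controls were basal doxycycline-induced cells for no effect and cells given 10 µM MG132 for full effect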
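Cell line TMD8 (human ABC DLBCL), stably expressing tet-inducible CBG68-IkBa fusion and CBR; IMDM/0.5% FBS; cpd up to 46 uM; dox induction, 4 h, 37C/5% CO2; dual luminescence; green/red ratio; MG132 control.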
uPA generation – inhibitors of cell surface uPA generation | cell surface uPA generation assay, qHTS | Potency, µM (highest dose often 38.3 µM), inactives show at the highest dose activity change, negative = inhibition, most hits filed as inhibitors | hit rate 0.31% among 330,000 | AID 540303; active means well fitted inhibition curve with a large enough effect; inconclusive means small, poorly fitted or top-dose-only effect; inactive means no such curve, though single readings can be large or run the other way; tested in mouse RAW 264.7 cells; further: on the % scale 0 is the no-effect control and ±100 the full control effect; nearly all actives have a fitted effect of over 55% in size
Mito fusion act – inhibitors of mitochondrial division or activators of mitochondrial fusion. S. cerevisiae fusion-defective mutant growth rescue, CellTiterGlo 48 h. AID 485298. Potency, µM (doses to about 46.1 µM), without a hit: at the highest dose growth rescue (activation), actives largely listed as activators. hit rate 0.23% among 320,000; further: % of control where 0% means no effect; nearly all actives have a fitted effect of over 45% in size
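Temperature-sensitive fusion-defective S. cerevisiae (e.g. fzo1-1, mgm1-5) were grown with compound in YPEG medium (3% ethanol, 3% glycerol) for 48 hours at 37C. Growth rescue was measured as viability by CellTiterGlo luminescence after 10 minutes at ambient.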
RORg inh – blocks mouse ROR gamma transcriptional activity. P51450. Drosophila S2 Gal4-RORgamma UAS-luciferase reporter, 20 h. Potency, µM (titrated, usually from 53.6 µM), for the others: at the top dose activity change, negative = inhibition, most hits filed as inhibitors. hit rate 5.4% among 310,000. AID 2551; further: on the % scale 0 is the no-effect control and ±100 the full control effect; nearly all actives have a fitted effect of over 60% in size
Target sequence (P51450 whole entry, looked up, the tested form may be a part): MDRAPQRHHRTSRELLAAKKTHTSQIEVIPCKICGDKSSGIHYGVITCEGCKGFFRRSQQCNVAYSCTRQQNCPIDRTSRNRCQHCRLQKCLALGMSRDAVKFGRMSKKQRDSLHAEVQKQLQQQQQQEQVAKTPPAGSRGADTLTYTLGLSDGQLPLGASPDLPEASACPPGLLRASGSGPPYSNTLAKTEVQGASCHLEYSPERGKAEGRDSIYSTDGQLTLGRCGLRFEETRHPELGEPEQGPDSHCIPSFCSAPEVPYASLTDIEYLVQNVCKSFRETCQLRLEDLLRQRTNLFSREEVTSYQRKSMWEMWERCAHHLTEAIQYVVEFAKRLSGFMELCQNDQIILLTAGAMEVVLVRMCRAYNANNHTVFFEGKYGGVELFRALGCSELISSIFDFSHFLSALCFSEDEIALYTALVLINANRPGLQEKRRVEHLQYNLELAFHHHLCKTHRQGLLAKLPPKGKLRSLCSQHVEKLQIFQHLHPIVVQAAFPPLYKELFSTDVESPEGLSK
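Drosophila Schneider cells stably carrying a metallothionein-driven Gal4 DBD–ROR gamma fusion and a UAS-Photinus luciferase reporter were exposed to compound for 1 hr, then induced with copper sulfate (700 uM final) for 20 hr at ambient temperature before luminescence reading.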
* hit, by the source's call; ? = inconclusive; nt = no result shown; ! = not confirmed by another sample; [ ] = dose if it differs, or a comment. Most compounds without a hit are left out; they make up all but 5.5% or so of the library. Unless noted, the call rests on the fitted dose curve; in most records, active means well fitted curve in the direction sought with a large enough effect; inconclusive means small, poorly fitted or top-dose-only effect, or another doubt; inactive means no such curve, though single readings can be large; an effect the other way counts as inactive or inconclusive. Potency means the concentration at half of the fitted maximal effect.

SMILES	VP16 counter	a7 integrin act	Chronic BCR inh	uPA generation	Mito fusion act	RORg inh
C[C@H](NC(=O)[C@H]1N2C(=O)c3ccccc3C2SC1(C)C)C(=O)N1CCCCC1 (stereo partly specified)	-1%	29%	4%	7%	1%	17%
CC1(C)Cc2c(sc(NC(=O)Cc3ccccc3)c2C#N)C(C)(C)N1	nt	-54%	nt	nt	nt	nt
COc1ccc(-c2nnc3n2N(C(C)=O)C(c2ccc(Cl)c(Cl)c2)=C(C(C)=O)S3)cc1	nt	nt	-3%	nt	nt	nt
C#CCn1c(=NC(=O)c2ccc(Cl)s2)sc2cccc(OC)c21	-17%	7%	?	0%	4%	2.2µM*
NC(=O)SCC(=O)Nc1ccc(Cl)cc1	-23%	8%	?	-9%	10%	?
CC(C)N(Cc1ccccc1)C(C)C (tested in a mixture with another compound)	5%	nt	nt	nt	nt	13%
Cc1noc(C)c1-c1cc(NCc2ccccc2)ncn1	8%	nt	nt	nt	nt	-14%
CCNC(=S)Nc1cc(C)ccn1	5.6µM*	6%	-4%	-2%	-16%	2.5µM*
COc1ccc(S(=O)(=O)NN(C)c2ncc(C(F)(F)F)cc2Cl)cc1	?	1%	-5%	14%	8%	4µM*
CCOC(=O)C1(Cc2ccccc2)CCCN(Cc2ccccn2)C1 (stereo unspecified)	-12%	-23%	0%	-1%	2%	13µM*
Nc1nc2ccc(OC(F)(F)F)cc2s1	?	nt	?	?	3.3µM*!	?
O=[N+]([O-])c1cc(Br)c2nsnc2c1N1CCOCC1	6%	-21%	?	-7%	1%	2%
COc1ccc(CC(=S)NCCc2ccccc2)cc1	-1%	?	?	12%	-11%	-43%
Cc1nc2ccccc2n1CC(=O)NN	-9%	4%	?	10%	7%	-17%
N/C(Cc1ccc([N+](=O)[O-])cc1)=N\OC(=O)c1ccccc1Br	11µM*	-6%	-10%	-9%	-20%	?
CCOC(=O)NCc1ccc2c(c1)cc(C)n2C	9%	7%	?	2%	4%	24%
Brc1ccccc1-c1nc(-c2ccccc2)no1	nt	nt	?	nt	4%	-12%[0.365 µM]
COc1cc(/C=N\NC(=O)C(C)(C)O)ccc1OC/C=C/c1ccccc1	?	-24%	0%	4%	7%	35µM*
CN(c1ccccc1)S(=O)(=O)c1cccc(NC(=O)CSc2nncs2)c1	22µM*	-46%	5%	-9%	0%	37%
Cc1ccccc1NC(=S)Nc1ccccc1	?	-10%	2%	3%	-13%	?
COc1ccc(CC(=O)Nc2cc3oc4ccccc4c3cc2OC)cc1	-19%	-20%	11%	3%	?	33%
CCN(CC)C(=O)c1sc2nc(-c3cccs3)cc(-c3cccs3)c2c1N	-1%	-5%	?	7%	21%	-40%
Cc1cc(C)c(C)c(S(=O)(=O)N2CCN(c3ncnc4ccccc34)CC2)c1C	nt	0%	1%	?	18µM*	nt
O=C(c1cc2sccc2n1Cc1ccc(F)cc1)N1CCN(c2nc3ccccc3s2)CC1	11µM*	-36%	?	-3%	-12%	?
COc1cc(/C=N/NC(=O)NC2CCCCC2)ccc1O	4%	-5%	13µM*	1%	1%	-17%
SMILES	VP16 counter	a7 integrin act	Chronic BCR inh	uPA generation	Mito fusion act	RORg inh
O=C(Nc1ccc(S(=O)(=O)N2CCCC2)cc1)c1cc(F)c(F)cc1Cl	5%	-13%	-9%	6%	-10%	33%
Cc1cc(/C=N/NC(=O)c2cccc([N+](=O)[O-])c2)c(C)n1-c1ccc(Cl)cc1Cl	6.3µM*	-36%	-10%	-5%	-6%	1.8µM*
COc1cc(/C=C/C(C)=NNc2ccccc2)ccc1O	nt	-35%	nt	-10%	nt	nt
O=[N+]([O-])c1cccc(-c2n[nH]c(=S)n2Cc2ccccc2)c1	?	?	1%	1%	5%	7.1µM*
Cc1ccn(CC(=O)N2CCCC(N3CCN(c4cccc(Cl)c4)CC3)C2)n1 (stereo unspecified)	-8%	-33%	-3%	-9%	3%	14%
COc1cc([N+](=O)[O-])ccc1NC(=O)CCCOc1cccc(C)c1C	?	21%	3%	nt	8%	20µM*
c1ccc2c(c1)ncn2CCC1CCCCC1	-91%	-2%[7.66 µM]	3%	0%	-3%	7.9µM*
Cc1ccc(N(CC(=O)Nc2cc(C)cc(C)c2)S(=O)(=O)c2c(C)noc2C)cc1	11µM*	-38%	?	-12%	-31%	-28%
CC(C)Nc1cccnc1N1CCN(C(=O)c2cc3cc(NS(C)(=O)=O)ccc3[nH]2)CC1	7%	nt	nt	nt	nt	?
CN(C)c1ccc(/C=C/c2nc3ccccc3s2)cc1	4µM*	25%	?	-13%	-18%	0.32µM*
O=C1[C@H]2CCC=C[C@H]2[C@H](c2ccccc2Br)N1Cc1ccccc1	-3%	-9%	-2%	-8%	nt	18%
C/C(=N\NC(=O)C1CC1)c1ccc(C)c(C)c1	8%	8%	0%	-2%	0%	12%
CCCCOC(=O)c1ccc(NC(=S)NC(=O)c2ccco2)cc1	?	-1%	?	-20%	-1%	11µM*
CC(CN1CCOCC1)OC(=O)c1ccccc1Cl (stereo unspecified)	7%	3%	6%	1%	1%	-37%
COCCn1c(=S)[nH]c2cc(C(=O)N3CCN(c4cccc(Cl)c4)CC3)ccc2c1=O	?	-24%	9%	-18%	-1%	11µM*
COCCN(C(=O)COC(=O)C1CCC(C(C)(C)C)CC1)c1c(N)n(Cc2ccccc2)c(=O)[nH]c1=O (stereo unspecified)	nt	-1%	?	10µM*	-4%	nt
c1cc(Nc2ncnc3sc4c(c23)CCC4)ccn1	10%	-27%	6%	4%	2%	-1%
Cc1cc(C(F)(F)F)n2[nH]c(=O)c(N=Nc3ccccc3)c2n1	-11%	-13%	10%	-4%	6%	5%

Screening data (PubChem BioAssay)
